Test [1] deals with Lysosomal acid glucosylceramidase (Homo sapiens) (UniProt P04062). The test can be described thus: Glucocerebrosidase-p2 (AID 348; in the data active = potency below about 10 µM; also: potency is read from the fitted curve at half-maximal effect). The following applies: purified GBA, blue fluorogenic substrate, 40 min. The procedure, abridged:
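Compounds titrated from 0.6 nM upwards against 0.2 nM enzyme in pH 5.9 citric acid/KH2PO4, taurocholate, tween-20; blue fluorogenic substrate 80 uM, 40 min room temperature, stopped and read Ex 365/Em 440 for AC50.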

Test [2] deals with Cytochrome P450 1A2 (Homo sapiens) (UniProt P05177). Nature of the test: p450-cyp1a2 (AID 410; calls by dose curve; also: potency is read from the fitted curve at half-maximal effect;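 as to activity change, negative = inhibition: -100% = full effect of reference inhibitor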). The gist of the method:
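Luminescent readout of luciferin formed from Luciferin-ME by human CYP1A2; data normalized against complete inhibition by 57 uM furafylline. Enzyme 20nM, substrate 100uM at Km, 100mM KPO4 buffer, 60 min reaction at room temperature.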

Test [3] in a line: NFAT Signaling Pathway (AID 444).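 Also: carbachol stimulus at about its EC50 of 1 µM final; % is scaled to controls: 0 for no effect and ±100 for the full control effect.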 Conditions: Jurkat NFAT-bla M1, carbachol, beta-lactamase ratio, 5 h; at 7.69 µM (top of the series) unless noted. The gist of the method:
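Jurkat cells carrying an NFAT-driven β-lactamase reporter and co-transfected muscarinic M1 receptor were treated with compound plus carbachol (1 uM final, an EC50 level) for 5 h at 37 °C. CCF4 loading followed for 1 h at RT; 460/530 nm ratio gave %activity.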

The nature of test [4]: Stat Signaling Pathway (AID 446).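 Also: ME-180 cervical cancer cells given 40 pM IL-6 alongside compound; SIE-controlled beta-lactamase reporter measured as 460/530 nm FRET emission ratio; % is scaled to controls: 0 for no effect and ±100 for the full control effect.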 The following applies: ME-180 SIE beta-lactamase reporter, IL-6 stimulated, 5 h; at 7.69 µM (top of the series) unless noted. The gist of the method: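 Screening format detects activators and inhibitors alike: ME-180 SIE-bla cells stimulated at 40 pM IL-6 for 5 hrs with compound, then dual-emission beta-lactamase read at 405 nm excitation.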

Test [5] has as its target Glucocorticoid receptor (Homo sapiens) (UniProt P04150). Nature of the test: GR-GFP Redistribution (AID 450;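 active = compounds whose dose series gives a full or clear partial fitted curve of increased nuclear translocation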; also: potency is read from the fitted curve at half-maximal effect). The following applies: U2OS GR-GFP nuclear translocation, laser cytometry, 2 h.
Test [6] shares this target. Nature of the test: GR-EFC Redistribution (AID 451; calls by dose curve; also: potency is read from the fitted curve at half-maximal effect). The following applies: CHO-K1 GR-EFC translocation, beta-gal luminescence, 2 h. The gist of the method:
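CHO-K1 cells stably expressing nuclear-localized β-gal enzyme acceptor and GR fused C-terminally to the enzyme donor fragment; ligand-driven nuclear translocation restores β-gal by complementation. Compounds titrated up to 46 uM final, 2 h at 37 °C; luminescence read.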

For test [7], the target named is Mitogen-activated protein kinase 10 (Mus musculus) (UniProt Q61831). The test can be described thus: JNK3 AlphaScreen Assay (AID 530).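 Also: kinase came from lysate of stimulated human HepG2 cells; signal reports phosphorylation of biotinylated GST-cJun 1-79 at Ser73 with 10 µM ATP; % is scaled to controls: 0 for no effect and ±100 for the full control effect.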 The procedure, abridged:
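Inhibitors reduce antibody binding to phosphorylated biotin-cJun, lowering AlphaScreen luminescence. Lysates from HepG2 cells pre-activated by IL-1beta plus TNF-alpha supplied JNK3; compounds were titrated.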

For test [8], the target named is 3',5'-cyclic-AMP phosphodiesterase 4B (Homo sapiens) (UniProt Q07343). Nature of the test: qHTS Assay for Inhibitors of PDE-IV (AID 607; active = well fitted activation curve with a large enough effect in the main read-out, with a control signal flat, not every such curve was filed as active; also: % of control where 0% means no effect). The procedure, abridged: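 The readout is membrane depolarisation from a cAMP-sensing CNG channel, detected with a potential dye at ex 535/em 590. Cells were HEK293-derived (endogenous PDE-IV) at 1000 cells/well, titrated up to 22.9 uM final.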

The target of test [9] is Cytochrome P450 3A4 (Homo sapiens) (UniProt P08684). The test can be described thus: qHTS Assay for Activators of Cytochrome P450 3A4 (AID 885; active = well fitted curve in the direction sought with a large enough effect; an effect the other way counts as inactive or inconclusive; also: nearly all actives have a fitted effect of over 65% in size). The procedure, abridged: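 Steps: enzyme/substrate mix dispensed; compound added, 10 min RT; NADPH regeneration solution added, 60 min RT; luciferin detection buffer stops reaction; 20 min later luminescence measured.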
For test [10], the target named is Cytochrome P450 2C19 (Homo sapiens) (UniProt P33261). Nature of the test: qHTS Assay for Inhibitors and Substrates of Cytochrome P450 2C19 (AID 899; active = well fitted curve in the direction sought with a large enough effect; an effect the other way counts as inactive or inconclusive; also: potency is read from the fitted curve at half-maximal effect; nearly all actives have a fitted effect of over 60% in size). The gist of the method:
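In 50mM KPO4, the reaction held 5nM enzyme and KM-level (10uM) Luciferin-H EGE; it ran 60 min at 37C after NADPH regeneration and a 10 min compound preincubation. Luminescence values were scaled to 57uM ketoconazole as complete inhibition.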

A short description of test [11]: AP1 Signaling Pathway (AID 357).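 Also: ME-180 reporter cells stimulated with EGF at its EC50 level; % is scaled to controls: 0 for no effect and ±100 for the full control effect.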 Conditions: ME-180 (cervical carcinoma) AP-1-bla reporter, EGF-induced, beta-lactamase ratio, 5 h; at 7.69 µM (top of the series) unless noted. The procedure, abridged: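 In this screen, ME-180 cells in Opti-MEM with 0.5% dialyzed FBS received EC50 EGF and compound titrations for 5 h. AP-1 reporter beta-lactamase was detected via CCF4 ratio, giving AC50 for positive and negative modulators.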

Test [12] deals with Cytochrome P450 2C9 (Homo sapiens) (UniProt P11712). The test can be described thus: qHTS Assay for Inhibitors and Substrates of Cytochrome P450 2C9 (AID 883; active = well fitted curve in the direction sought with a large enough effect; an effect the other way counts as inactive or inconclusive; also: potency is read from the fitted curve at half-maximal effect; nearly all actives have a fitted effect of over 60% in size). The gist of the method:
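CYP2C9 deoxyluciferin hydroxylation, 37C, 60 min with NADPH regeneration; 10nM enzyme, 100uM Luciferin-H (KM). Glo detection reagent stopped reaction; luminescence normalized to sulphaphenazole (57uM) full inhibition.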

A short description of test [13]: Confirmation and Secondary Assay for Modulators of Hemoglobin Beta Chain Splicing at IVS2 654 locus (AID 910; active = well fitted curve in the direction sought with a large enough effect; an effect the other way counts as inactive or inconclusive;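 also: per-well total GFP intensity by laser scanning cytometry after 2-day treatment; % of control where 0% means no effect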). The procedure, abridged: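 HeLa cells stably carrying EGFP interrupted by mutant beta-globin IVS2-654 intron (CMV-driven) were treated with compound for 2 days at 37C; corrected splicing was scored as total peak GFP intensity per well (488 nm excitation, 500-520 nm emission).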

Test [14] can be described thus: Confirmation and Secondary Assay for Modulators of Hemoglobin Beta Chain Splicing at IVS2 705 locus (AID 930; active = well fitted curve in the direction sought with a large enough effect; an effect the other way counts as inactive or inconclusive;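 also: HeLa cells stably expressing the EGFP-705 splicing reporter; % of control where 0% means no effect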). The gist of the method: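 Restored EGFP fluorescence after 2-day compound exposure reports splicing correction in IVS2-705 EGFP reporter HeLa cells; positive control was 500 nM splice-blocking PNA oligo. Signal measured as well total peak GFP intensity (488 nm excitation).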

In test [15] the target is Ubiquitin carboxyl-terminal hydrolase 1 (Homo sapiens) (UniProt O94782). The test can be described thus: Inhibitors of USP1/UAF1: Pilot qHTS (AID 504865; active = well fitted curve in the direction sought with a large enough effect; an effect the other way counts as inactive or inconclusive;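 also: rhodamine fluorescence freed from ubiquitin-rhodamine substrate followed over time; top concentration of the series differs between compounds; % is scaled to controls: 0 for no effect and ±100 for the full control effect; nearly all actives have a fitted effect of over 35% in size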). The procedure, abridged:
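In 50mM HEPES pH 7.8 containing 0.5mM EDTA, 1mM TCEP, 0.1 mg/ml BSA and 0.01% Tween-20, 1nM USP1/UAF1 is exposed to compound for 15 min, then Ub-Rho (150nM final) is added and fluorescence is read over time.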

A number with no mark means an inactive call. Records with an inconclusive call do not appear. The source made the active and inactive calls. Unless noted, calls follow the shape of the dose curve; as a rule, active = well fitted curve in either direction with a large enough effect (not every such curve was filed as active); inconclusive = small, poorly fitted or top-dose-only effect, or another doubt; inactive = flat fitted curve, though single readings scatter.

3',5'-cyclic-AMP phosphodiesterase 4B (Homo sapiens), sequence (Q07343 whole entry, looked up): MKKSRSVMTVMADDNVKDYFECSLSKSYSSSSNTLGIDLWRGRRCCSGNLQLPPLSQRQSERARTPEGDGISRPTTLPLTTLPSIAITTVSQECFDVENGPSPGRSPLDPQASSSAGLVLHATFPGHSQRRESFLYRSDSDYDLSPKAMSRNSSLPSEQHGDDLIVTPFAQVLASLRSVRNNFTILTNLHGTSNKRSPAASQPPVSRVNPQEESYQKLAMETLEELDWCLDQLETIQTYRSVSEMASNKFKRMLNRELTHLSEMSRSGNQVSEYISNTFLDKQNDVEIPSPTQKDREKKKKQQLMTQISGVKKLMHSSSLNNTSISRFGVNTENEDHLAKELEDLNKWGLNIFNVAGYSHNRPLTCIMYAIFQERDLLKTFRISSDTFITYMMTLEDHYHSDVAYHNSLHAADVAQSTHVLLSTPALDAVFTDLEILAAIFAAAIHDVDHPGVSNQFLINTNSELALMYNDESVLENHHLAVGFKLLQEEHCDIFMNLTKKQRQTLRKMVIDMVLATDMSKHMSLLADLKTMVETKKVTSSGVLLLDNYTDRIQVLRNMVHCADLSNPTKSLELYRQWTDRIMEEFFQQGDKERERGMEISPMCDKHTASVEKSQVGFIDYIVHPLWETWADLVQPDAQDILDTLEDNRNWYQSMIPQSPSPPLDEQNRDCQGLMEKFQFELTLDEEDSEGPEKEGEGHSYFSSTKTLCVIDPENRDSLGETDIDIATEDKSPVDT
Glucocorticoid receptor (Homo sapiens), sequence (P04150 whole entry, looked up): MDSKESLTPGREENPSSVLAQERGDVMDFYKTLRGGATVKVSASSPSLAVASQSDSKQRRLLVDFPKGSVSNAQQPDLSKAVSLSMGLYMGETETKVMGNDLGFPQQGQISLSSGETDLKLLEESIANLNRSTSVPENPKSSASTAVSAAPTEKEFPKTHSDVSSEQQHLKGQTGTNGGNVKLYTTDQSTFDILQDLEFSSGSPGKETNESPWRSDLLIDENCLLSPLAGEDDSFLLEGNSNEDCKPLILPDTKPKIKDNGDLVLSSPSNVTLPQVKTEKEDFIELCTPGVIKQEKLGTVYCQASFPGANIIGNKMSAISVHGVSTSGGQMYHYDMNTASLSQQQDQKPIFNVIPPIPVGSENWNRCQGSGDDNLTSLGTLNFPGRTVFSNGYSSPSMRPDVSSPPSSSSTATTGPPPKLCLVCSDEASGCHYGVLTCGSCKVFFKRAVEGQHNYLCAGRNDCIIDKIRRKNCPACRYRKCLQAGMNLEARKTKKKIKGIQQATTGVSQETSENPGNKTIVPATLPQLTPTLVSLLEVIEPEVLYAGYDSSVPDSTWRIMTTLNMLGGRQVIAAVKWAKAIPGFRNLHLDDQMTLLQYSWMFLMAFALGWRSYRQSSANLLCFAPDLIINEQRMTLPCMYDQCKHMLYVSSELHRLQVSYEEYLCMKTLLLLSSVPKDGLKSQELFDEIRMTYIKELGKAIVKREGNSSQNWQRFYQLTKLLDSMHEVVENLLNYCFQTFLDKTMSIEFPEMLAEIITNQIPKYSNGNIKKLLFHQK
Lysosomal acid glucosylceramidase (Homo sapiens), sequence (P04062 whole entry, looked up): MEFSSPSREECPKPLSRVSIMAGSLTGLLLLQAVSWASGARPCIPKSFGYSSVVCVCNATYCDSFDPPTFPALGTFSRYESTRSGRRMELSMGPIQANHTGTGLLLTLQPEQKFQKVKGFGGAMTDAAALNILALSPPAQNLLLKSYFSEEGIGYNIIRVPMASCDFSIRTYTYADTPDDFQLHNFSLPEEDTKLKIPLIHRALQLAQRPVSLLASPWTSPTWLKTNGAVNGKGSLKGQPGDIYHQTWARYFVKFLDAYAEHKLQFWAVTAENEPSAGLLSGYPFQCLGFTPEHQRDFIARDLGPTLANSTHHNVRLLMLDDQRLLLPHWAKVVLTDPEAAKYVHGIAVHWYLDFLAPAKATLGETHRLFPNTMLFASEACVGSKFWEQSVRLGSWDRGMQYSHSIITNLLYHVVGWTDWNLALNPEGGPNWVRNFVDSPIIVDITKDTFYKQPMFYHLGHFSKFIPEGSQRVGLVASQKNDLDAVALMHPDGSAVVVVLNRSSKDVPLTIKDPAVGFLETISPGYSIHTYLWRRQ
Cytochrome P450 3A4 (Homo sapiens), sequence (P08684 whole entry, looked up): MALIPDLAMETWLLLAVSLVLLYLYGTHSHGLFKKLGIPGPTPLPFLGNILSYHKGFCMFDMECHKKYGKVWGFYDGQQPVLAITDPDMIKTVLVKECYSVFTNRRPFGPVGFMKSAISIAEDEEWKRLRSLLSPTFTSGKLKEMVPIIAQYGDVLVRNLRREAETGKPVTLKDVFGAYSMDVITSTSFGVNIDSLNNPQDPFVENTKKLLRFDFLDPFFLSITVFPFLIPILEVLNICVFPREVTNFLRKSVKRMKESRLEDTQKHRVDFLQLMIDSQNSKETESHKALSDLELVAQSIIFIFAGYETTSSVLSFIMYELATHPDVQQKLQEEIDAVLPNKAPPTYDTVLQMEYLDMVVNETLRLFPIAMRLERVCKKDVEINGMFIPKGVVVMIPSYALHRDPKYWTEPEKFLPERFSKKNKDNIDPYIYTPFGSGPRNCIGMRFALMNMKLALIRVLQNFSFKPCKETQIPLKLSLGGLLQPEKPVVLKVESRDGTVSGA
Cytochrome P450 1A2 (Homo sapiens), sequence (P05177 whole entry, looked up): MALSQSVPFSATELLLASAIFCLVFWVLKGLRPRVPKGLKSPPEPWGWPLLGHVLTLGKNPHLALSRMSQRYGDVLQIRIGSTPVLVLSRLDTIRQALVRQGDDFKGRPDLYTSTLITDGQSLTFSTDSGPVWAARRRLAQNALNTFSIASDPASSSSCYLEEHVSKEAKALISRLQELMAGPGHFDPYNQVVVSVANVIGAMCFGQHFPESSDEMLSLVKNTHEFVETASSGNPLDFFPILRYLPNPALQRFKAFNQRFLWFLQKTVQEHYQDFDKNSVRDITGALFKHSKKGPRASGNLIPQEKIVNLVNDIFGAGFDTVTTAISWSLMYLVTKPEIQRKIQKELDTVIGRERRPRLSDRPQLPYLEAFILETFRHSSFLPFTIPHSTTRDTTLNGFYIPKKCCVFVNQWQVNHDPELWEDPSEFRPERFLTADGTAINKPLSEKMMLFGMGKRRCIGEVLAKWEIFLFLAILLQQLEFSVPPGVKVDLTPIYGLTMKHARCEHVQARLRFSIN
Cytochrome P450 2C19 (Homo sapiens), sequence (P33261 whole entry, looked up): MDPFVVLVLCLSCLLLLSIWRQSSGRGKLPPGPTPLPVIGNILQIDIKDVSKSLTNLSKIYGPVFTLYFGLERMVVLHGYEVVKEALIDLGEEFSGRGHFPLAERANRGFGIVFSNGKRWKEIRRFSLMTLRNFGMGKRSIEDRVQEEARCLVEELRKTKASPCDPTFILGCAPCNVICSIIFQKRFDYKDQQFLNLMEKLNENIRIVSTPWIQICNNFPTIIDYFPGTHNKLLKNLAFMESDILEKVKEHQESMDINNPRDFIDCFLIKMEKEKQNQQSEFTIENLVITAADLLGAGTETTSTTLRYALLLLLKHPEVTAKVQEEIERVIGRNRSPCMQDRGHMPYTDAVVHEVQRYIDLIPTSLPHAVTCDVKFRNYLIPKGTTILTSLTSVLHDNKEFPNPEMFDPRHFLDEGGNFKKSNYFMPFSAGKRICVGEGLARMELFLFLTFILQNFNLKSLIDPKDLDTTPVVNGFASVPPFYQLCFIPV
Ubiquitin carboxyl-terminal hydrolase 1 (Homo sapiens), sequence (O94782 whole entry, looked up): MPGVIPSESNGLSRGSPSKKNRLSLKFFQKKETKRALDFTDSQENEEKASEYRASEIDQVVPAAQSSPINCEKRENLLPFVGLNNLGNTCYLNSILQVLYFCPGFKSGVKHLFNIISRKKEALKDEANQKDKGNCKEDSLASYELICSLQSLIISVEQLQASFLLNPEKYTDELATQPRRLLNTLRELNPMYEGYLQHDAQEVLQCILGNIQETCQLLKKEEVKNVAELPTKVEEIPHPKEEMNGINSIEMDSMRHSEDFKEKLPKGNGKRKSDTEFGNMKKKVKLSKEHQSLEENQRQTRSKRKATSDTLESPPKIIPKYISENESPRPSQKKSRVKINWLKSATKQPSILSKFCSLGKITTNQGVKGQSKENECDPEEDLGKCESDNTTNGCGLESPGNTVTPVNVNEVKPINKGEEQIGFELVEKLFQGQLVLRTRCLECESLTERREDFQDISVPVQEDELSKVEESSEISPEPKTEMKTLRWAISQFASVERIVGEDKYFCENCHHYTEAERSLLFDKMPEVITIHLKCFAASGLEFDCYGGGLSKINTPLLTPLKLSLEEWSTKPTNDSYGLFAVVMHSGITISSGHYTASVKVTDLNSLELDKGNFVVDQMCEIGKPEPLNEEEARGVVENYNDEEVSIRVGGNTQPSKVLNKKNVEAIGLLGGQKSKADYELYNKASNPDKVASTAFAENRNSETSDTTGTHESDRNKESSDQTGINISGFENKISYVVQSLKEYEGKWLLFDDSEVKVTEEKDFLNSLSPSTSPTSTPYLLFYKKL
Cytochrome P450 2C9 (Homo sapiens), sequence (P11712 whole entry, looked up): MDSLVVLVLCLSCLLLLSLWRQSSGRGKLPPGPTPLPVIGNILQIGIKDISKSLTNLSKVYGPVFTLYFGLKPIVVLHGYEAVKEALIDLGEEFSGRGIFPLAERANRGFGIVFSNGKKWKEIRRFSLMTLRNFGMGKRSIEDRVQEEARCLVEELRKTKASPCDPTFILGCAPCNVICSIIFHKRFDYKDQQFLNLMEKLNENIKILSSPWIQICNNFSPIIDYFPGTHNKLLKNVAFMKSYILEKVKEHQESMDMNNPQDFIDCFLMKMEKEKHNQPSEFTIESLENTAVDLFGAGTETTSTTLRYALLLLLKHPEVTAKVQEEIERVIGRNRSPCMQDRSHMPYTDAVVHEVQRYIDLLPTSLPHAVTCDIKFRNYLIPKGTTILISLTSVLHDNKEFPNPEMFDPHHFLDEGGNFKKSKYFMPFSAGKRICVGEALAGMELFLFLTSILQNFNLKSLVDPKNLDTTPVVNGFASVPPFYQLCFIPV

With `OC[C@@H]1O[C@@H](N2CCN([C@@H]3O[C@@H](CO)[C@@H](O)[C@H](O)[C@H]3O)CC2)[C@@H](O)[C@H](O)[C@H]1O`, the Potency in test [1] was greater than 11.4 µM; in test [5], greater than 46 µM; in test [6], greater than 9.22 µM. Also, the values for the activity change, negative = inhibition in [2] and in [3] were -9.7% [at 2.29 µM] and -2.18%, respectively. Moreover, the activity, negative = inhibition in [4] is -5.46%. Moreover, the Potency entry in [7] and in [8] was “inactive” each time.

In the case of `COc1ccc2c(=O)cc(-c3ccncc3)oc2c1OC`, the Potency in [1] was greater than 11.4 µM; in [2] it was 1.58 µM (active); in test [5], greater than 46 µM; in test [6], greater than 9.22 µM; in [10] it was 1.58 µM (active). The activity change, negative = inhibition in test [3] was 2.62%. For the same compound, the activity, negative = inhibition in test [4] is -17.8%. Also, the Potency result in test [7], in [8] and in test [9] was “inactive” throughout.

As to `CN(C)CCSCCO`, the Potency in test [1] was greater than 11.4 µM; in [5], greater than 46 µM; in [6], greater than 9.22 µM. Besides, the activity change, negative = inhibition in test [2] was -14.3% [at 2.29 µM]; in test [3] it was 2.29%. Moreover, in [4], the activity, negative = inhibition was 9.73%. Further, the Potency result in [7] and in [8] was “inactive” in each case.

Take `[Cu].[O-]/N=C1/C(=[OH+])Nc2ccccc21.[O-]Nc1c(O)[nH]c2ccccc12`: the Potency in test [1] was greater than 11.4 µM; in test [5], greater than 46 µM; in test [6], greater than 9.22 µM. Further, the activity change, negative = inhibition in test [2] is -20.1% [at 2.29 µM]; in test [3], 13.2%. Further, the activity, negative = inhibition in test [4] was 5.41%. Moreover, the Potency entry in test [7] and in [8] was “inactive” throughout.

Turning to `Cc1cc(Nc2ccc(N=Nc3ccc(O)c4ncccc34)cc2)nc(C)n1`, the Potency was greater than 11.4 µM in test [1], greater than 46 µM in test [5] and greater than 9.22 µM in [6]. Also, the activity change, negative = inhibition in test [11] is 9.64%. In addition, the Potency result in test [7] and in test [8] was “inactive” in each case.

`OCCCNc1ncnc2[nH]ncc12`: the Potency is greater than 11.4 µM in test [1], 6.31 µM (active) in [2], greater than 46 µM in test [5] and greater than 9.22 µM in [6]. In test [3], the activity change, negative = inhibition is 0.588%. Further, the activity, negative = inhibition in test [4] was -7.35%. Further, the Potency result in test [7] and in test [8] was “inactive” throughout.

With `O=C(c1ccc([N+](=O)[O-])cc1)[C@@H](Br)[C@@H](Br)c1ccnc2ccccc12`, the Potency in [1] was greater than 11.4 µM; in test [5], greater than 46 µM; in [12] it was 3.16 µM (active); in test [10] it was 1.26 µM (active). Also, in test [11], the activity change, negative = inhibition is -11.4%. Moreover, the Potency result in test [7], in test [8] and in test [9] was “inactive” throughout.

In the case of `CN(C)c1ccc(-c2nc(N3CCNCC3)c3ccccc3n2)cc1`, the Potency was greater than 11.4 µM in [1], 10 µM (active) in [2], greater than 46 µM in test [5] and greater than 46 µM in [6]. Also, the activity change, negative = inhibition in [3] is 5.32%. In addition, the activity, negative = inhibition in test [4] was 23.9%. For the same compound, the Potency result in test [7], in [9] and in test [15] was “inactive” throughout. Moreover, the call in [13] and in test [14] was inactive.

Take `CC(=O)O[C@H]1CC[C@@]2(C)C(=CC[C@@H]3[C@@H]4CC[C@H](c5cc(C(F)(F)F)n(C(C)=O)n5)[C@]4(C)CC[C@@H]32)C1`: the values for the Potency in test [1], in test [5] and in test [6] were greater than 11.4 µM, greater than 46 µM and greater than 9.22 µM, respectively. In addition, the Potency result in [2], in [7] and in test [8] was “inactive” each time. Besides, in test [3], the activity change, negative = inhibition was 12.1%. In test [4], the activity, negative = inhibition is 16.4%.

The values above are taken from PubChem BioAssay (NCATS).
